Experimental data published in PubChem BioAssay (EPA / NIEHS).
Active and inactive are the calls of the source. Rule for the calls: active = hit-call score of the fitted dose curve at least 0.9, where 1 is the maximum; inactive = score below 0.9.

How the values were obtained:
[1] = read-out: Tissue Factor, F3 (gene 2152); experiment: BSK_CASM3C_TissueFactor: BioMAP Diversity Plus: CASM3C Assay for Tissue Factor Biomarker Activity (AID 2283052); details: primary human coronary artery smooth muscle cells; actives raise or lower the signal;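 note: cell surface tissue factor protein level read by ELISA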
[2] = read-out: Interferon-gamma inducible Protein 10 (IP10), CXCL10 (gene 3627); experiment: BSK_hDFCGF_IP10: BioMAP Diversity Plus: hDFCGF Assay for Interferon-gamma inducible Protein 10 (IP10) Biomarker Activity (AID 2283053); details: primary human foreskin fibroblasts; actives raise or lower the signal
Method in brief: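 Primary foreskin fibroblasts, human; 24 h compound exposure; IP-10 by ELISA; bidirectional fit vs DMSO.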

[3] = read-out: Urokinase-type plasminogen activator receptor (uPAR), PLAUR (gene 5329); experiment: BSK_CASM3C_uPAR: BioMAP Diversity Plus: CASM3C Assay for Urokinase-type plasminogen activator receptor (uPAR) Biomarker Activity (AID 2283054); details: primary human coronary artery smooth muscle cells; actives raise or lower the signal;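 note: cell-surface uPAR protein level quantified by ELISA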
[4] = read-out: Vascular cell adhesion molecule 1 (VCAM1), VCAM1 (gene 7412); experiment: BSK_CASM3C_VCAM1: BioMAP Diversity Plus: CASM3C Assay for Vascular cell adhesion molecule 1 (VCAM1) Biomarker Activity (AID 2283055); details: primary human coronary artery smooth muscle cells; actives raise or lower the signal;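 note: VCAM-1 protein level quantified by ELISA on the cells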
[5] = read-out: Collagen III, COL3A1 (gene 1281); experiment: BSK_hDFCGF_CollagenIII: BioMAP Diversity Plus: hDFCGF Assay for Collagen III Biomarker Activity (AID 2283056); details: primary human foreskin fibroblasts; actives raise or lower the signal
Method in brief: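 Response relative to DMSO, fitted in both directions, reflects ELISA-measured collagen III in human primary skin fibroblasts 24 h after compound addition.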

[6] = read-out: Epidermal growth factor receptor (EGFR), EGFR (gene 1956); experiment: BSK_hDFCGF_EGFR: BioMAP Diversity Plus: hDFCGF Assay for Epidermal growth factor receptor (EGFR) Biomarker Activity (AID 2283057); details: primary human foreskin fibroblasts; actives raise or lower the signal
Method in brief: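 hDFCGF system, primary human foreskin fibroblasts; compound 24 h; EGFR measured by ELISA; DMSO = negative control/baseline; bidirectional fitting.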

[7] = read-out: Interleukin-8 (IL8), CXCL8 (gene 3576); experiment: BSK_hDFCGF_IL8: BioMAP Diversity Plus: hDFCGF Assay for Interleukin-8 (IL8) Biomarker Activity (AID 2283058); details: primary human foreskin fibroblasts; actives raise or lower the signal
Method in brief: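 Fibroblast monolayers (human foreskin, hDFCGF) received test chemical for 24 h before ELISA detection of IL-8; either increases or decreases relative to DMSO count as activity.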

[8] = BSK_hDFCGF_Proliferation: Cell Proliferation Assessment in the BioMAP Diversity Plus: hDFCGF Assay (AID 2283059); details: primary human foreskin fibroblasts;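 note: curves fitted for both rise and fall of signal versus DMSO baseline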
Method in brief: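 This proliferation readout used SRB total-protein staining of human foreskin fibroblasts […], normalized to DMSO with bidirectional curve fitting.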

[9] = read-out: Macrophage colony-stimulating factor (MCSF), CSF1 (gene 1435); experiment: BSK_hDFCGF_MCSF: BioMAP Diversity Plus: hDFCGF Assay for Macrophage colony-stimulating factor (MCSF) Biomarker Activity (AID 2283060); details: primary human foreskin fibroblasts; actives raise or lower the signal
Method in brief: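 fibroblasts (human foreskin, primary), 24 h post-dose; M-CSF by ELISA; bidirectional fit, DMSO = baseline.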

[10] = BSK_hDFCGF_SRB: Viability Assessment in the BioMAP Diversity Plus: hDFCGF Assay (AID 2283061); details: primary human foreskin fibroblasts;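 note: cells exposed to compound for 24 h before the read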
Method in brief: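 SRB-based viability read on primary human skin fibroblasts at 24 h: TCA fixation, 0.1% dye, 560 nm. Gain or loss of signal is fitted against the DMSO negative control.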

[11] = read-out: TIMP metallopeptidase inhibitor 1 (TIMP1), TIMP1 (gene 7076); experiment: BSK_hDFCGF_TIMP1: BioMAP Diversity Plus: hDFCGF Assay for TIMP metallopeptidase inhibitor 1 (TIMP1) Biomarker Activity (AID 2283062); details: primary human foreskin fibroblasts; actives raise or lower the signal
Method in brief: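 Bidirectional curve fitting against DMSO baseline yielded this endpoint, based on ELISA detection of TIMP-1 in primary human foreskin fibroblasts exposed to compound for 24 h.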

[12] = read-out: Monokine induced gamma interferon (MIG), CXCL9 (gene 4283); experiment: BSK_hDFCGF_MIG: BioMAP Diversity Plus: hDFCGF Assay for Monokine induced gamma interferon (MIG) Biomarker Activity (AID 2283063); details: primary human foreskin fibroblasts; actives raise or lower the signal
Method in brief: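 Endpoint derived by bidirectional fitting relative to DMSO; MIG quantified via ELISA in primary human foreskin fibroblasts harvested 24 h after dosing.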

[13] = read-out: Matrix Metallopeptidase 1 (MMP1), MMP1 (gene 4312); experiment: BSK_hDFCGF_MMP1: BioMAP Diversity Plus: hDFCGF Assay for Matrix Metallopeptidase 1 (MMP1) Biomarker Activity (AID 2283064); details: primary human foreskin fibroblasts; actives raise or lower the signal
Method in brief: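 Primary human foreskin fibroblasts in the hDFCGF system were dosed with test chemical, and MMP1 was measured by ELISA 24 h later. Values come from bidirectional curve fitting against the DMSO baseline.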

[14] = read-out: Vascular cell adhesion molecule 1 (VCAM1), VCAM1 (gene 7412); experiment: BSK_hDFCGF_VCAM1: BioMAP Diversity Plus: hDFCGF Assay for Vascular cell adhesion molecule 1 (VCAM1) Biomarker Activity (AID 2283065); details: primary human foreskin fibroblasts; actives raise or lower the signal;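 for AC50: VCAM-1 protein level quantified by ELISA after 24 h chemical exposure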
Method in brief: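 Measured after 24 h chemical treatment of primary human skin fibroblasts, VCAM-1 was detected by ELISA and concentration-response analysed in both directions versus DMSO vehicle.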

[15] = read-out: Plasminogen activator inhibitor-1 (PAI1), SERPINE1 (gene 5054); experiment: BSK_hDFCGF_PAI1: BioMAP Diversity Plus: hDFCGF Assay for Plasminogen activator inhibitor-1 (PAI1) Biomarker Activity (AID 2283066); details: primary human foreskin fibroblasts; actives raise or lower the signal
Method in brief: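 Primary dermal fibroblasts (human foreskin), hDFCGF system; compound 24 h; PAI-1 by ELISA; bidirectional fit vs DMSO control.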

[16] = read-out: Intercellular Adhesion Molecule 1 (ICAM1), ICAM1 (gene 3383); experiment: BSK_KF3CT_ICAM1: BioMAP Diversity Plus: KF3CT Assay for Intercellular Adhesion Molecule 1 (ICAM1) Biomarker Activity (AID 2283067); details: primary human keratinocytes with fibroblasts; actives raise or lower the signal
Method in brief: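 Bidirectional curve fitting against a DMSO baseline was applied to ICAM-1 ELISA signal from primary human skin co-cultures harvested 24 h after treatment, with SRB staining of parallel wells for overt cytotoxicity.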

[17] = read-out: Interferon-gamma inducible Protein 10 (IP10), CXCL10 (gene 3627); experiment: BSK_KF3CT_IP10: BioMAP Diversity Plus: KF3CT Assay for Interferon-gamma inducible Protein 10 (IP10) Biomarker Activity (AID 2283068); details: primary human keratinocytes with fibroblasts; actives raise or lower the signal
Method in brief: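 Signal is secreted/surface IP-10 by ELISA in a human primary skin co-culture of keratinocytes and foreskin fibroblasts, taken 24 h post-dosing; DMSO served as negative control.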

[18] = BSK_KF3CT_SRB: Viability Assessment in the BioMAP Diversity Plus: KF3CT Assay (AID 2283069); details: primary human keratinocytes with fibroblasts;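 note: total protein by sulforhodamine B staining as a cytotoxicity measure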
Method in brief: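 Human primary keratinocyte plus foreskin fibroblast co-culture exposed to chemicals for 24 h. Total protein measured by 0.1% sulforhodamine B staining after 10% TCA fixation, read at 560 nm; bidirectional fitting versus DMSO baseline.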

[19] = read-out: Interleukin-1 alpha (IL1a), IL1A (gene 3552); experiment: BSK_KF3CT_IL1a: BioMAP Diversity Plus: KF3CT Assay for Interleukin-1 alpha (IL1a) Biomarker Activity (AID 2283070); details: primary human keratinocytes with fibroblasts; actives raise or lower the signal
Method in brief: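 Human keratinocyte plus foreskin fibroblast primary co-culture, sampled 24 h after chemical dosing. IL-1a measured by ELISA; responses fitted bidirectionally against DMSO baseline (negative control), so gain or loss of signal both count.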

[20] = read-out: TIMP metallopeptidase inhibitor 2 (TIMP2), TIMP2 (gene 7077); experiment: BSK_KF3CT_TIMP2: BioMAP Diversity Plus: KF3CT Assay for TIMP metallopeptidase inhibitor 2 (TIMP2) Biomarker Activity (AID 2283071); details: primary human keratinocytes with fibroblasts; actives raise or lower the signal
Method in brief: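 Cells: human keratinocytes co-cultured with foreskin fibroblasts. Treat with chemical, 24 h. Measure TIMP-2 by ELISA; fit curves bidirectionally vs DMSO baseline.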

Measured: AC50

CC(=O)NC1(c2cccc(F)c2)CCN(CC[C@@]2(c3ccc(Cl)c(Cl)c3)CN(c3ccccc3)C(=O)CO2)CC1
inactive: [1] | [4] | [6] | [16] | [19] | [20]
active: [2] 28.2 µM | [3] 16.6 µM | [5] 6.66 µM | [7] 25.9 µM | [8] 13.4 µM | [9] 24.5 µM | [10] 24.5 µM | [11] 26.7 µM | [12] 31.8 µM | [13] 30.2 µM | [14] 27 µM | [15] 23.8 µM | [17] 25.3 µM | [18] 25.1 µM

CCCCCCCCOC(=O)CCCCCCCCC(=O)OCCCCCCCC
inactive: all assays above

CC(C)(C)c1cccc(C(C)(C)C)c1O
active: [1] 20 µM | [2] 37.8 µM | [5] 35.9 µM | [7] 36.8 µM | [8] 35 µM | [9] 31 µM | [10] 35.7 µM | [11] 36.3 µM | [12] 34.9 µM | [13] 35.9 µM | [14] 35.5 µM | [15] 36.6 µM | [16] 37.9 µM | [17] 37.5 µM | [18] 33.8 µM | [19] 31 µM | [20] 37.1 µM
inactive: [3] | [4] | [6]

CC[C@H](C)[C@@H](C(=O)O)n1sc2ccccc2c1=O
inactive: all assays above

COCC(C)OCC(C)O (stereo not given)
inactive: all assays above
